# Measurements taken from PubChem BioAssay AID1814 (Broad Institute, 2009).
# About 22,000 (7.3%) of roughly 300,000 compounds were called active. Inconclusive results (about 2%) are left out. The full list was thinned out, with actives kept by preference. Values without a mark were called inactive. Cut-off read from the data, not from the text of the source: active = activity score below about -60%; inconclusive = mostly about -28% to -61%; inactive = positive scores.
# Assay: Activators working through SNCA 5'UTR binding (MLPCN) (AID 1814)
# Conditions: alpha-synuclein 5'UTR reporter, activators screen; active compounds read low; tested at 7.5 µM
row,SMILES,activity score
1,CCOc1cc(/C=C2\SC(N3CCCCC3)=NC2=O)ccc1O,-75.9% (active)
2,CC(=O)NNC(=O)c1csc(Cc2c(Cl)sc3ccc(Cl)cc23)n1,67.1%
3,OC(COc1ccc2ccccc2c1)CN1CCOCC1 (centres undefined),-72.5% (active)
4,CN(C)CCCN(C(=O)c1ccc(S(=O)(=O)N2CCCc3ccccc32)cc1)c1nc2ccc(F)cc2s1,74.2%
5,CC(=O)c1cccc(NC(=O)C2COc3ccccc3O2)c1 (centres undefined),-134% (active)
6,O=C(NC1CCCCCCC1)c1cccs1,-77.8% (active)
7,COc1ccc(C(=S)Nc2ccccc2)cc1,-134% (active)
8,COC(=O)c1sc(NC(=S)NC(=O)c2ccc(C)cc2)nc1C,-102% (active)
9,CCc1nnc(NC(=O)c2cccs2)s1,-125% (active)
10,O=C(NNC(=O)c1ccc(Cl)cc1Cl)c1cccs1,-115% (active)
11,CNC(=S)N/N=C/c1ccc(N2CCOCC2)s1,-100% (active)
12,CCOC(=O)C1(Cc2ccccc2C)CCCN(C(=O)c2ccc(COC)o2)C1 (centres undefined),-84.1% (active)
13,O=C(c1ccccc1)c1ccc(OC(=O)N2CCCC2)cc1,-65.8% (active)
14,COc1cc(OC)cc(C(=O)NCC(=O)OCc2csc(-c3ccccc3)n2)c1,-73.7% (active)
15,Clc1ccc(N/N=C/c2cccs2)nn1,-131% (active)
16,O=C1N=C(N2CCOCC2)S/C1=C\C=C/c1ccccc1,-170% (active)
17,CS(=O)(=O)N1CCc2cc(C(=O)Nc3ccccc3)ccc21,-104% (active)
18,CCC(=O)Nc1ccc(-c2ccc(N3CCCCC3)nn2)cc1,-132% (active)
19,CCCOc1ccc(-c2nc(N)n[nH]2)cc1,-93.7% (active)
20,CCCCC(=O)Nc1nc(C)c(-c2csc(Nc3ccc(Cl)cc3)n2)s1,-62.8% (active)
21,CC(C)(C)NC(=O)Cn1nnc(-c2ccccc2Cl)n1,-117% (active)
22,COc1cc(/C=C2/C(=O)ON=C2C)ccc1OCc1cccc(F)c1,-149% (active)
23,O=C1N=C(N2CCCC2)S/C1=C\c1cccc(Br)c1,-122% (active)

row,SMILES,activity score
1,O=C(Nc1ncccc1O)c1ccc(S(=O)(=O)N2CCCC2)cc1,-67.4% (active)
2,O=C(Nc1ccc2c(c1)OCO2)C1CC(c2c(F)cccc2Cl)=NO1 (centres undefined),-147% (active)
3,CC(C)CNC(=S)NC(=O)c1ccc(Cl)cc1,-111% (active)
4,COc1ccc(Br)cc1C(=O)NC(=S)Nc1cc(-c2nc3ccccc3[nH]2)ccc1C,-86.2% (active)
5,COC(=O)c1ccc(NC(=O)c2ccco2)cc1,-107% (active)
6,Cc1ccc(NC(=O)c2ccn(C(=O)Nc3ccccc3)n2)c(C)c1,-69.3% (active)
7,COc1ccc2oc(C(=O)NCc3ccco3)c(C)c2c1,-92.6% (active)
8,COC(=O)c1c(C)[nH]c(C(=O)/C=C/c2ccc(Cl)cc2)c1C,-131% (active)
9,CC(=O)Nc1cccc(-c2cnc3ccccc3n2)c1,-207% (active)
10,Cc1cc(SCC(=O)NCCN2C(=O)CSC2=O)nc2ccccc12,-74.6% (active)
11,Cc1cccc(N(CC(=O)Nc2ccc(-c3nc4ccc(C)cc4s3)cc2)S(C)(=O)=O)c1,-159% (active)
12,Cc1ccc(-c2nc(C#N)c(NCCCn3ccnc3)o2)cc1,-87% (active)
13,Oc1ccc(/C=N/NC2=NCCCCC2)c(O)c1,-141% (active)
14,O=C(CNC(=O)c1ccc(F)cc1)c1ccccc1,-128% (active)
15,CCCCOC(=O)c1[nH]c(C)c(C(=O)OC)c1C,-134% (active)
16,COc1cc(OC)c(C(=O)Nc2ccc(N(C)C)cc2)cc1OC,-129% (active)
17,Cc1ccc(NC(=O)OCc2cncs2)cc1,-112% (active)
18,Fc1ccc2nc(N3CCCCC3)sc2c1,-129% (active)
19,CSc1ccccc1NC(=O)c1ccc2c(c1)CCN2S(C)(=O)=O,-66.1% (active)
20,CCc1nnc(NC(=O)/C=C/c2ccc(C)o2)s1,-74.1% (active)
21,COc1ccc(/C=C/C(=O)Nc2c(C)nn(C)c2C)cc1COc1ccc(Br)cc1,50.9%
22,CCCC(=O)Nc1ccc2c(c1)nc1n2CCSC1,-94.7% (active)
23,O=C(Nc1ccccc1F)c1ccc2c(c1)OCO2,-199% (active)

row,SMILES,activity score
1,COc1ccccc1-c1nnc(SCC(=O)N2CC(C)CC(C)C2)o1 (centres undefined),45.8%
2,O=[N+]([O-])c1ccc(O)c(/C=N/Nc2ccccc2[N+](=O)[O-])c1,-63.1% (active)
3,COc1ccc(NC(=O)c2ccc(OC)cc2)cc1,-63% (active)
4,CCN(CC)c1ccc(C(=O)c2cnc(/N=C/N(C)C)s2)cc1,-64.1% (active)
5,COc1ccc(Nc2nc(-c3ccccc3)cs2)cc1,-137% (active)
6,CCN(CC)S(=O)(=O)c1ccc(-c2cn3ccc(C)cc3n2)cc1,-169% (active)
7,CCc1ccc(NC(=O)Nc2ccncc2)cc1,-76.8% (active)
8,O=C(Cc1ccc(Br)cc1)N1CCN(c2ccccn2)CC1,-73.7% (active)
9,Cc1c(C)c2cc3c4c(oc3c(C)c2oc1=O)CCCC4,-61.9% (active)
10,Cn1nc(C(F)(F)F)cc1-c1ccc(/C=C(\C#N)C(=O)c2cccc(C(F)(F)F)c2)s1,-76.5% (active)
11,Cc1ccc(NC(=O)Nc2ccc3oc(C)nc3c2)cc1,-272% (active)
12,Cc1cccc(NC(=O)c2nc(S(=O)(=O)Cc3ccccc3)ncc2Cl)c1,84.8%
13,COc1ccc(-c2ccc3nnc(SCC(=O)Nc4ccc(NC(C)=O)cc4)n3n2)cc1,-81.8% (active)
14,CC(C)(C)c1ccc(/C=C/C(=O)Nc2ncccn2)cc1,-155% (active)
15,CC(C)CNC(=O)C(=O)Nc1ccc(N(C)C)cc1,-159% (active)
16,CCOC(=O)c1c(C)[nH]c(C2=NNC(=NC(C)COC)SC2)c1C (centres undefined),-98.9% (active)
17,COCCCNC(=S)NC(=O)c1ccccc1,-88.8% (active)
18,C=CCn1c(C)cc(C2=NNC(=NCC)SC2)c1C,105%
19,CN(C(=O)c1ccccn1)c1nnc(-c2ccccn2)s1,-110% (active)
20,CNc1nc2c(C)cccn2c(=O)c1C=Nc1ccc(OC)cc1,-108% (active)
21,COc1ccc(C(=O)/C=C/c2ccc(-c3ccccc3)cc2)cc1CSCC(=O)O,-90% (active)
22,O=C(CCSc1ccccc1)N1CCN(c2ccccc2F)CC1,-115% (active)
23,COc1ccc(-c2c(C#Cc3ccccc3)c3ccccc3n2C)cc1,-87.3% (active)
